In PubChem BioAssay (NCATS):
Results filed as inconclusive are left out. Some compounds were tested as several samples or in several runs, with calls that do not always agree. Active and inactive are the calls of the source. Calls follow the shape of the dose curve; as a rule, active = well fitted curve in the direction sought with a large enough effect; inconclusive = small, poorly fitted or top-dose-only effect, or another doubt; inactive = no such curve, though single readings can be large; an effect the other way counts as inactive or inconclusive.

How the values were obtained:
[1] = target: Beta-2 adrenergic receptor (Homo sapiens) (UniProt P07550); assay: qHTS validation assay of beta-arrestin-biased ligands of beta2-adrenergic receptor (AID 485366); details: cell-based beta-arrestin recruitment to ADRB2, qHTS; series mostly up to 46.1 µM
In short: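 Agonism was measured as beta-arrestin recruitment to recombinant beta2-AR, releasing tTA to drive luciferase. Cells were exposed for 18 hr at 37 degrees C to a series up to 46 microM. %Activity from corrected luminescence gave concentration-response curves.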

[2] = Quantitative high throughput screen for delayed death inhibitors of the malarial parasite plastid, 96 hour incubation (AID 488745); details: Plasmodium falciparum growth; series mostly up to 28.7 µM; also: nearly all actives have a fitted effect of over 70% in size; also: potency is read from the fitted curve at half-maximal effect
In short: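 Decreased firefly luciferase luminescence indicates inhibited growth of reporter-integrated P. falciparum after two generations (96 h, 37 C, 5% CO2). Infected erythrocytes at 0.1% parasitemia, 2% hematocrit, in Albumax-supplemented RPMI 1640.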

[3] = Quantitative high throughput screen for delayed death inhibitors of the malarial parasite plastid, 48 hour incubation (AID 488752); details: Plasmodium falciparum growth; series mostly up to 28.7 µM; also: nearly all actives have a fitted effect of over 65% in size; also: potency is read from the fitted curve at half-maximal effect
In short: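 One-generation (48 h) growth assay: a decrease in luciferase signal from an integrated reporter in P. falciparum-infected red cells (0.1% parasitemia, 2% hematocrit) after compound exposure at 37 C indicates parasite inhibition.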

[4] = target: Thioredoxin reductase 1, cytoplasmic (Rattus norvegicus) (UniProt O89049); assay: qHTS Assay for Substrates of Mammalian Selenoprotein Thioredoxin Reductase 1 (TrxR1) (AID 488772); details: purified TrxR1, NADPH consumption substrate assay; series mostly up to 57.1 µM;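 also: a drop in NADPH fluorescence below the no-compound background marks a TrxR1 substrate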
In short: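 In this dual-purpose format, potential substrates are identified from the first fluorescence read after selenite addition, not from the 8-minute delta. Rat enzyme is preincubated with NADPH and then with compound at ~22 deg C.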

[5] = target: Thioredoxin reductase 1, cytoplasmic (Rattus norvegicus) (UniProt O89049); assay: qHTS Assay for Inhibitors of Mammalian Selenoprotein Thioredoxin Reductase 1 (TrxR1) (AID 488773); details: purified TrxR1 enzyme activity; Potency: inhibition; series mostly up to 57.1 µM; also: nearly all actives have a fitted effect of over 40% in size; also: potency is read from the fitted curve at half-maximal effect
In short: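 Inhibition is scored from the loss of NADPH fluorescence between first and last reads of an 8-min kinetic run. Selenite (400 uM) was the substrate, added after 15 min compound preincubation at room temperature.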

[6] = target: Flap endonuclease 1 (Homo sapiens) (UniProt P39748); assay: qHTS Validation Assay for the Inhibitors of Human Flap endonuclease 1 (FEN1) (AID 488816); details: FEN1 nuclease activity, fluorogenic DNA substrate; series mostly up to 57.1 µM
In short: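 Steps: add FEN1 (10 nM reagent) or buffer only; pin compounds; hold 15 min at room temperature; start with substrate, 50 nM final; read at 0 and 15 min; correct, normalize and fit a four-parameter Hill curve.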

[7] = target: M-phase phosphoprotein 8 (Homo sapiens) (UniProt Q99549); assay: qHTS Validation Assay for Inhibitors for MPP8 Chromodomain Interactions with Methylated Histone Tails (AID 488949); details: AlphaScreen MPP8 binding to H3K9me3 peptide; series mostly up to 57.1 µM; also: nearly all actives have a fitted effect of over 55% in size; also: potency is read from the fitted curve at half-maximal effect
In short: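 Disruption of the preformed MPP8–trimethyl-H3K9 peptide complex (both 50 nM, 30 min, RT) is measured after 30 min compound exposure, using AlphaScreen proximity beads; aurintricarboxylic acid titration serves as plate control.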

[8] = target: Methanococcus maripaludis chaperonin (MmCpn) (UniProt Q6LX38); assay: High-Throughput Screening for Modulators of Cytosolic Chaperonin Activity: MmCpn Primary Screen (AID 488978); details: Purified MmCpn ATPase activity, ADP HTRF detection, 10 min; series mostly up to 76.9 µM;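 also: 50 nM MmCpn enzyme hydrolysing 30 µM ATP at 37 °C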
In short: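 Measures ATPase turnover of the M. maripaludis chaperonin (50 nM final) against 30 uM ATP over 10 min at 37C, with compound added 5 min beforehand at room temperature. ADP is quantified by HTRF immunodetection.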

[9] = target: Chromobox protein homolog 1 (Homo sapiens) (UniProt P83916); assay: qHTS Validation Assay for Inhibitors of HP1-beta Chromodomain Interactions with Methylated Histone Tails (AID 488953); details: HP1-beta chromodomain / methylated histone peptide binding assay; series mostly up to 114 µM; also: nearly all actives have a fitted effect of over 50% in size; also: potency is read from the fitted curve at half-maximal effect
In short: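 AlphaScreen proximity signal from streptavidin donor and nickel chelate acceptor beads (final 10 ug/mL) after 30 min dark incubation. Compounds had 30 min at room temperature with preformed complex of 50 nM HP1-beta and 50 nM b-H3(1-18)K9me3 in PBS pH 7.4 with 0.01% Tween-20.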

Measured: Potency

Sequence of Thioredoxin reductase 1, cytoplasmic (Rattus norvegicus) (O89049 whole entry, looked up): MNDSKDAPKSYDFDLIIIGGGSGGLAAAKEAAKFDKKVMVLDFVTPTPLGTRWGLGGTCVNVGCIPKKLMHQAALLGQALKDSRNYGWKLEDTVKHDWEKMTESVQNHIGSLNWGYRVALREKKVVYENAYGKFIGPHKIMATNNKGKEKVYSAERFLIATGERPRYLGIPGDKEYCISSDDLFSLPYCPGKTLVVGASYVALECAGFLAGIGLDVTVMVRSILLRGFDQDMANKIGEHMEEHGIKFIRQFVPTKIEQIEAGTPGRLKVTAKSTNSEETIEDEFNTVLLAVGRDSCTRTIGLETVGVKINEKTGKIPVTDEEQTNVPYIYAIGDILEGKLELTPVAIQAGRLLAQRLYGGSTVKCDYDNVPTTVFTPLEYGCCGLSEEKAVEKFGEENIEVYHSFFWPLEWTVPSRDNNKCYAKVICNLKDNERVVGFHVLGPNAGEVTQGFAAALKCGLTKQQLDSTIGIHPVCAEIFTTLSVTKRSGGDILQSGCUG
Sequence of Chromobox protein homolog 1 (Homo sapiens) (P83916 whole entry, looked up): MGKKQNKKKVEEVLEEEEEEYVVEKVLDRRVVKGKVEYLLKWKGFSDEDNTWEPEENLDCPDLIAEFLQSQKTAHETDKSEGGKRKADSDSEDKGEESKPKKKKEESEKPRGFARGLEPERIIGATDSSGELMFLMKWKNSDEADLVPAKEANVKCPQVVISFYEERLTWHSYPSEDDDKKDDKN
Sequence of Flap endonuclease 1 (Homo sapiens) (P39748 whole entry, looked up): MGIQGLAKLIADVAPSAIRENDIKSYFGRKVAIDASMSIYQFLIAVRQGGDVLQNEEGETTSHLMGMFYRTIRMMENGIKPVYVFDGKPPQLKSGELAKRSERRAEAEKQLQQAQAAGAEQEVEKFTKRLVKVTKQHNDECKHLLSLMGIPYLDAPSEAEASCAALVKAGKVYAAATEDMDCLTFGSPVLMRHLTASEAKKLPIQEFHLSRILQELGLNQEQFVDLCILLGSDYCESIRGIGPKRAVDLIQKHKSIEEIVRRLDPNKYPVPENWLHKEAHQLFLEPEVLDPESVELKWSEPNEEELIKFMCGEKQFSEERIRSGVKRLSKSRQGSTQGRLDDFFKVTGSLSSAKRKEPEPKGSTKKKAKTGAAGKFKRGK
Sequence of Beta-2 adrenergic receptor (Homo sapiens) (P07550 whole entry, looked up): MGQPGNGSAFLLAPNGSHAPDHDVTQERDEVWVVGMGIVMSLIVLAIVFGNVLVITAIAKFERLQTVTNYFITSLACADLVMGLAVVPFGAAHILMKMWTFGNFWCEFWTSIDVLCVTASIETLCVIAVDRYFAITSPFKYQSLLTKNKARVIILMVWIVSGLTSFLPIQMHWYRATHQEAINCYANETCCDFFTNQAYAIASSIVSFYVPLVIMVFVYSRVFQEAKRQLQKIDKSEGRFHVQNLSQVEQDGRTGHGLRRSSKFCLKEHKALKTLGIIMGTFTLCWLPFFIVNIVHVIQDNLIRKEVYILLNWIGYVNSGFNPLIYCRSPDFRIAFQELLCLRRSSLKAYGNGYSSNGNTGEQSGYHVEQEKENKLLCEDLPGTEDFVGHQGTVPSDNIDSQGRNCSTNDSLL
Sequence of Methanococcus maripaludis chaperonin (MmCpn) (Q6LX38 1-543): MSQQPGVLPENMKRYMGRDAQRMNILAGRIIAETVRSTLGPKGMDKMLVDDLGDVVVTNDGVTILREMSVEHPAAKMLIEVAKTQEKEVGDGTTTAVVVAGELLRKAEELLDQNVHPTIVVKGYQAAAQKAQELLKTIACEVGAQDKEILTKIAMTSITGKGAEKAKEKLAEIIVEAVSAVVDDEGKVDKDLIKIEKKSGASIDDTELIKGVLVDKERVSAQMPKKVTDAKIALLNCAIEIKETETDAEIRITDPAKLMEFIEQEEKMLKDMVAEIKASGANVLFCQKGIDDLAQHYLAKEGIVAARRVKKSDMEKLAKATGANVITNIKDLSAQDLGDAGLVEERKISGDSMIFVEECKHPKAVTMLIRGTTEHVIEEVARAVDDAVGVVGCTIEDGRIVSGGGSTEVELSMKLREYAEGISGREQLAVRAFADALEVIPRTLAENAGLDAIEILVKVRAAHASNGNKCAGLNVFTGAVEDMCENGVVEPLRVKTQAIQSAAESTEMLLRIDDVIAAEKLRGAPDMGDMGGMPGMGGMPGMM
Sequence of M-phase phosphoprotein 8 (Homo sapiens) (Q99549 whole entry, looked up): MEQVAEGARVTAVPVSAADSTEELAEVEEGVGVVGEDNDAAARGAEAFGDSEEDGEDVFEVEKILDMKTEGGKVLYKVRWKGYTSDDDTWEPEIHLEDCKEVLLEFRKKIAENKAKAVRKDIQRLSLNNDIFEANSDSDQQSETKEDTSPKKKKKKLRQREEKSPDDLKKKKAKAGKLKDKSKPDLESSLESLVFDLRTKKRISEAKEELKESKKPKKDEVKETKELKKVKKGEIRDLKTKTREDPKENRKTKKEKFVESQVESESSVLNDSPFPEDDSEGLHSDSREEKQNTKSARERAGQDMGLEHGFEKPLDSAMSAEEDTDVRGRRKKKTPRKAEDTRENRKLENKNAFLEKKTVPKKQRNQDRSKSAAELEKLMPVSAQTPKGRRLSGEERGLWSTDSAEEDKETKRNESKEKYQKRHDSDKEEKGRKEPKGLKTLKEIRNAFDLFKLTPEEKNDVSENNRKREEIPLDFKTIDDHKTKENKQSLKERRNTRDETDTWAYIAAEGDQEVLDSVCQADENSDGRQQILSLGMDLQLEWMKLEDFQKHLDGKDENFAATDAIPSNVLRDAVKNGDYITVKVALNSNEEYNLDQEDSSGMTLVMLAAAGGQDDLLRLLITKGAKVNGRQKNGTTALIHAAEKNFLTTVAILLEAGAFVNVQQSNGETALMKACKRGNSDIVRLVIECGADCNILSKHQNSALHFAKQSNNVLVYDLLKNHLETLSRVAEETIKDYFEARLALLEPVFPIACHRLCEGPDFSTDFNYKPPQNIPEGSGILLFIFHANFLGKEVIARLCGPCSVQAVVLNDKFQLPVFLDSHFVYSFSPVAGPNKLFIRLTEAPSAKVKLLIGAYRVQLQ

NCCS(=O)O
not listed: [9]
inactive: all other assays above

N[C@@H](CS(=O)O)C(=O)O
not listed: [5]
inactive: all other assays above

Nc1ncnc2c1ncn2C1CCCC1
not listed: [5] | [8]
inactive: all other assays above

C[C@H](O)C(=O)C1=Nc2c(nc(N)[nH]c2=O)NC1
not listed: [5] | [6] | [8]
inactive: all other assays above

O=C(O)c1ccccc1Nc1cccc(OCc2ccc3ccccc3n2)c1
39.8 µM (active) and inactive: [7]
not listed: [5] | [9]
inactive: all other assays above

CCn1c(=O)[nH]c2cc(Cl)c(Cl)cc21
not listed: [6]
inactive: all other assays above

c1ccc(C2CN3CCSC3=N2)cc1 (stereo unspecified)
inactive: all assays above

O=C(O)Cc1ccc(O)c(O)c1
active: [5] 7.52 µM
not listed: [6] | [8]
inactive: all other assays above

O=C(O)c1cc(=O)cc(C(=O)O)[nH]1
not listed: [5]
inactive: all other assays above

CCCCCC(O)CCCC(=O)O (stereo unspecified)
not listed: [5]
inactive: all other assays above

O=[N+]([O-])c1cccc2c(Br)[nH]nc12
not listed: [5]
inactive: all other assays above

Cc1cccc(C2CN(C)CCc3c2cc(O)c(O)c3Cl)c1 (stereo unspecified)
active: [2] 4.65 µM
not listed: [9]
inactive: all other assays above

CCCCC[C@H](CC(=O)NO)C(=O)N[C@H](C(=O)N1CCC[C@H]1CO)C(C)C
active: [2] 1.17 µM | [3] 2.94 µM
inactive: all other assays above

Nc1ncnc2c1c(-c1ccc(Oc3ccccc3)cc1)cn2C1CCCC1
active: [2] 7.38 µM | [3] 9.28 µM
not listed: [7] | [9]
inactive: all other assays above

[Li+]
not listed: [6] | [8]
inactive: all other assays above

COC1(C2=NCCN2)COc2ccccc2O1 (stereo unspecified)
not listed: [9]
inactive: all other assays above

C=C(C)C1CC=C(C(=O)O)CC1 (stereo unspecified)
not listed: [6]
inactive: all other assays above

CC(=O)C(C)=O
not listed: [9]
inactive: all other assays above

Oc1ccc(Cn2cc[nH]c2=S)cc1
not listed: [6] | [9]
inactive: all other assays above

COc1ccc2c(c1)CCC1C2CC[C@@]2(C)C1CC[C@@H]2NCCCCCCN1C(=O)C=CC1=O (stereo partly specified)
not listed: [5] | [7] | [9]
inactive: all other assays above

NCC(O)C1CCCCCCC1 (stereo unspecified)
not listed: [3] | [8]
inactive: all other assays above

NS(=O)(=O)c1cccc2c1c([N+](=O)[O-])cc1nc(O)c(O)nc12
not listed: [4] | [9]
inactive: all other assays above

CCCCCCCCCCCCCCCCCCOC[C@H](COP(=O)([O-])OCC[N+](C)(C)C)OC
not listed: [4]
inactive: all other assays above

C=CC[C@H](N)C(=O)O
not listed: [3]
inactive: all other assays above

CCCOC(=O)c1c(-c2ccccc2)nc(CC)c(C(=O)SCC)c1CCC
active: [2] 14.7 µM
not listed: [3]
inactive: all other assays above

NC(Cc1cccc(-c2ccccc2CP(=O)(O)O)c1)C(=O)O (stereo unspecified)
not listed: [3]
inactive: all other assays above

Nc1ccc(N2C(=O)c3ccccc3C2=O)c(Cl)c1
not listed: [3]
inactive: all other assays above

NC/C=C\C(=O)O
not listed: [4] | [5]
inactive: all other assays above

CC[C@H](NC(=O)c1c(C)c(-c2ccccc2)nc2ccccc12)c1ccccc1
active: [2] 3.7 µM
not listed: [3]
inactive: all other assays above

COc1ccccc1N1CCN(CCCNc2c(C)c(=O)n(C)c(=O)n2C)CC1
active: [2] 14.7 µM
not listed: [3] | [9]
inactive: all other assays above

CCCCCCC/C=C\CCCCCCCCC(=O)O
not listed: [3]
inactive: all other assays above

CCN(CC)CCCCCCCCOC(=O)c1cc(OC)c(OC)c(OC)c1
active: [2] 18.5 µM
not listed: [3]
inactive: all other assays above

Oc1cc2c(cc1O)C(c1ccccc1)CNCC2 (stereo unspecified)
not listed: [4] | [8] | [9]
inactive: all other assays above

N[C@H]1CONC1=O
not listed: [3]
inactive: all other assays above

CNc1ncnc2c1ncn2[C@H]1C[C@H](OP(=O)(O)O)[C@@H](COP(=O)(O)O)O1
not listed: [4]
inactive: all other assays above

COC(=O)C(N)Cc1ccc(Cl)cc1 (stereo unspecified)
active: [9] 0.0067 µM
not listed: [4] | [5]
inactive: all other assays above

C#CC(N)CCC(=O)O (stereo unspecified)
not listed: [3]
inactive: all other assays above

COc1cc(N)c(Cl)cc1C(=O)OCCN1CCCCC1
active: [9] 0.006 µM
not listed: [3]
inactive: all other assays above

N=C(N)SCCN
not listed: [4]
inactive: all other assays above

CC1CNCCN1S(=O)(=O)c1cccc2cnccc12 (stereo unspecified)
not listed: [4]
inactive: all other assays above

O=C(O)C1CCNCC1
not listed: [3]
inactive: all other assays above

CCCCCCCC/C=C\CCCCCCCC(=O)NCCc1ccc(O)c(O)c1
inactive: [1] | [6] | [7] | [8]
active: [2] 14.7 µM | [3] 13.1 µM

CNc1cc(NS(=O)(=O)c2ccc(N)cc2)nc(NC)n1
not listed: [3] | [8] | [9]
inactive: all other assays above

CCCCS(=N)(=O)CC[C@H](N)C(=O)O (stereo partly specified)
not listed: [4] | [5] | [8]
inactive: all other assays above

O=C(O)c1cc2cc(F)ccc2[nH]1
not listed: [4]
inactive: all other assays above

COc1cccc(OC)c1OCCNCC1CSc2ccccc2O1 (stereo unspecified)
not listed: [4]
inactive: all other assays above

[N-]=[N+]=Nc1ccc(C(=O)CSC[C@H](NC(=O)CC[C@H](N)C(=O)O)C(=O)NCC(=O)O)cc1
35.5 µM (active) and inactive: [7]
active: [9] 39.8 µM
not listed: [3]
inactive: all other assays above

O=C(OCCN1CCOCC1)C1(c2ccccc2)CCCCC1
not listed: [3]
inactive: all other assays above

CC(=O)[C@H]1CCC2C3CC=C4C[C@@H](OS(=O)(=O)O)CC[C@]4(C)C3CC[C@@]21C (stereo partly specified)
not listed: [4] | [6]
inactive: all other assays above

Cc1cc2c(cc1Cl)N(C(=O)Nc1ccnc3ccccc13)CC2
not listed: [4] | [8]
inactive: all other assays above

NC(N)=NC(N)=Nc1cccc(Cl)c1
active: [2] 9.28 µM
not listed: [3]
inactive: all other assays above

O=C(O)C1=CCCNC1
not listed: [4] | [9]
inactive: all other assays above

OC[C@H]1O[C@@H](n2cnc3cncnc32)[C@H](O)[C@@H]1O
active: [2] 3.29 µM
not listed: [3]
inactive: all other assays above

CCC1(O)CC2CN(CCc3c([nH]c4ccccc34)[C@@](C(=O)OC)(c3cc4c(cc3OC)N(C=O)C3[C@]45CCN4CC=C[C@@](CC)([C@@H](OC(C)=O)[C@]3(O)C(=O)OC)[C@H]45)C2)C1 (stereo partly specified)
active: [2] 0.117 µM
not listed: [3] | [9]
inactive: all other assays above

Cc1cccc(C)c1OCC(N)C(C)C (stereo unspecified)
not listed: [3]
inactive: all other assays above

CN1CCCC1CCOC(C)(c1ccccc1)c1ccc(Cl)cc1 (stereo unspecified)
active: [2] 8.28 µM | [3] 10.4 µM
inactive: [1] | [5] | [7] | [8]

Cc1nc2c(OCc3ccccc3)cccn2c1CC#N
not listed: [3]
inactive: all other assays above

O=S(=O)(c1cccc2c(Cl)cccc12)N1CCCNCC1
not listed: [4] | [5]
inactive: all other assays above
